Experimental data from PubChem BioAssay (NCI).
This is part of a sample that, as a whole, favours compounds with a hit. Of some 83,000 tested, about 20% had one in any assay.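 Treatment: one concentration, 48 hours, 96-well format. Scoring: percent growth, with anything below 10 considered active.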 Activity calls are given as the source filed them.

test system: MDA-MB-468 breast; experiment: NCI-60 one-dose screen, 48 h (100 = growth as untreated, 0 = no growth, -100 = all killed); conditions: 10 µM unless noted

| Structure (SMILES) | growth |
| --- | --- |
| CS(=O)(=O)c1nccc(-c2c(-c3ccc(F)c(OCc4ccc(F)cc4)c3)nc3sccn23)n1 | -37.2% (active) |
| O=C(/C=C/c1ccccc1)c1ccc(O)c(CN2CCN(c3cc4c(cc3F)c(=O)c(C(=O)O)cn4C3CC3)CC2)c1 | 3.64% (active) |
| CSCCC1NC(=O)C(C(C)=Nc2ccccc2)=C1O (stereo not drawn) | 109% (inactive) |
| CCOc1cc(CCNS(=O)(=O)c2ccc(C)cc2)c(C(C)=O)cc1OCC | 67.1% [100 µM] (inactive) |
| COc1cc(NC(=O)c2cc(O)c(C/C=C(\C)CCC=C(C)C)c(O)c2)cc2c1O[C@]1(C)CC[C@@H](O)C(C)(C)[C@H]1C2 | 21.9% (inactive) |
| COC(=O)c1c(C)nc(C)c2c1C(=O)C(Br)=C(NCCN1CCOCC1)C2=O | 83.4% (inactive) |
| C/C=C(/C)C(=O)OC1C=C(CO)C(=O)C(OC(=O)/C(C)=C\C)C1C(C)C (stereo not drawn) | -50.9% (active) |
| Cn1nc(C(F)(F)F)cc1-c1c[nH]c(OCc2ccc(Cl)cc2)c(-c2ccc(Cl)c(C(F)(F)F)c2)c1=O | -17.1% (active) |
| CC(=O)C1=NN(c2ccc(Cl)cc2)C(=O)CN1C | 102% (inactive) |
| Oc1ccccc1/C=N/Nc1nc(N/N=C/c2ccccc2O)nc(N2CCOCC2)n1 | 39.2% (inactive) |
| CCC(C)(C)c1ccc(Nc2ccc(Nc3ccc(C(C)(C)CC)cc3)cc2)cc1 | 101% (inactive) |
| CC(C)(C)c1ccc(S(=O)(=O)Oc2ccc(NC(=O)C3CCCCC3)cc2)cc1 | 28.2% (inactive) |
| COc1cc2oc(-c3ccc(O)cc3)cc(=O)c2c(O)c1I | 105% (inactive) |
